Shown is part of a subset that was picked to be rich in hits.
Shiga inhibitor: inhibitors of Shiga toxin in Vero cells. inhibition, % at 38.7 µM. Vero cells, Shiga toxin protein synthesis inhibition reporter. hit rate 9.2% among 290,000. AID 2315; in the data active = inhibition mostly above about 28%, no sharp cut-off; inactive = mostly below about 43%; also: 0% is about no effect
FBPA Giardia inh: inhibitors of Giardia lamblia fructose-1,6-bisphosphate aldolase; hit rate 0.71% among 290,000; AID 2451; Potency, µM (top dose mostly 59.6 µM), inactives show top-dose activity, negative = inhibition, actives largely listed as inhibitors; purified Giardia FBPA; also: potency is read from the fitted curve at half-maximal effect; % is scaled to controls: 0 for no effect and ±100 for the full control effect; nearly all actives have a fitted effect of over 55% in size
Target sequence (A8B2U2 whole entry, looked up): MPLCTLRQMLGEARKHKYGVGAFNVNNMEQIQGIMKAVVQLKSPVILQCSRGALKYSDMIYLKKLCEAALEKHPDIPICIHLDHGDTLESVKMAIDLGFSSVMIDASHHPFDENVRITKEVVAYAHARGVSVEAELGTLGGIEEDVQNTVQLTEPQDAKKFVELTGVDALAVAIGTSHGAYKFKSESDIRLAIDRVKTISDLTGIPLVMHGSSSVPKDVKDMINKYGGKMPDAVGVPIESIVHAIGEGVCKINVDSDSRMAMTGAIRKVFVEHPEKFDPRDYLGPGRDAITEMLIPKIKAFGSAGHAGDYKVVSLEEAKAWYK
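40 nM FBPA preincubated 10 min at RT with compound (up to 57.5 uM final), then substrate plus GAPDH/TPI/NAD/arsenate coupling and diaphorase/resazurin added. Fluorescence read after 20 min at RT, 525/598 nm.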
CHX counter: counter-screen hit for Shiga toxin inhibitors, cycloheximide; cell reporter, cycloheximide protein synthesis inhibition counterscreen; max response, %; hit rate 12% among 300,000; in the data active = max response mostly above about 13%, no sharp cut-off; inactive = mostly below about 14%; also: read at 38.3 µM for the half of the compounds with a filed dose; 0% is about no effect
Sm TGR block: inhibitors of Schistosoma mansoni thioredoxin glutathione reductase. AID 485364. purified TGR, DTNB reduction, TNB absorbance 405 nm. hit rate 3% among 360,000. Potency, µM (top dose mostly 114 µM), for inactives: at the highest dose activity change, negative = inhibition, actives largely listed as inhibitors; also: potency is read from the fitted curve at half-maximal effect; % is scaled to controls: 0 for no effect and ±100 for the full control effect; nearly all actives have a fitted effect of over 60% in size
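First, TGR (20 nM dispensed) and NADPH were mixed with compound. Second, a 15 min room-temperature incubation followed. Third, further NADPH and then DTNB were added to start the reaction. Finally, TNB absorbance was monitored kinetically.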
LmPK inhibitor: blocks Leishmania mexicana pyruvate kinase activity. purified LmPK, Kinase-Glo ATP luminescence, 1 h. Potency, µM (titrated, usually from 57.5 µM), without a hit: at the highest dose activity change, negative = inhibition, actives largely listed as inhibitors. hit rate 0.37% among 290,000. AID 1721; also: potency is read from the fitted curve at half-maximal effect; % is scaled to controls: 0 for no effect and ±100 for the full control effect
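Pyruvate kinase activity monitored as ATP production (luciferase luminescence). Conditions: 0.1 nM enzyme, 0.5 mM PEP, 0.1 mM ADP, 1 h, RT; normalized against uninhibited and no-enzyme wells.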
Tb PYK inh: blocks Trypanosoma brucei pyruvate kinase. Q57TT1. TbPYK enzyme, Kinase-Glo Plus ATP luminescence, 45 min. Potency, µM (titrated, usually from 76.8 µM), inactives show at the highest dose activity, negative = inhibition, most hits filed as inhibitors. hit rate 0.12% among 410,000; also: potency is read from the fitted curve at half-maximal effect; % is scaled to controls: 0 for no effect and ±100 for the full control effect; nearly all actives have a fitted effect of over 50% in size
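Enzyme and substrate buffer are dispensed first and compound is pin-transferred. ADP at 130 uM final then starts the reaction, which runs 45 min at room temperature. Detection reagent is added for 10 min before luminescence is imaged.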
Starred values were filed as active, the others as inactive; ? = inconclusive; nt = not tested or not shown; + = active, no number; [ ] = dose if it differs, or a comment. Unless noted, calls follow the shape of the dose curve; as a rule, active = well fitted curve in the direction sought with a large enough effect; inconclusive = small, poorly fitted or top-dose-only effect, or another doubt; inactive = no such curve, though single readings can be large; an effect the other way counts as inactive or inconclusive.

SMILES	Shiga inhibitor	FBPA Giardia inh	CHX counter	Sm TGR block	LmPK inhibitor	Tb PYK inh
COc1cc(Cl)c(C)cc1NC(=O)CSc1cc(-c2ccccc2)nc(C)n1	nt	nt	nt	6.3%	nt	5.8%
CCOC(=O)C1=CC[C@@H](c2ccccc2)N(S(=O)(=O)c2ccc(C)cc2)[C@H]1C=C(C)C	nt	nt	nt	nt	nt	4.3%
COc1cnc(SCc2ccc(Cl)cc2)nc1Cl	19.1	7.8%	10.4	-17.1%	3.4%	-8.0%
COc1ccc(S(=O)(=O)N2CCCN(CC(=O)Nc3ccc(OC)c(Cl)c3)CC2)cc1	-6.3	-24.5%	-4.2	31.6µM*	1.4%	-4.5%
O=C(Nc1cc2c(cc1Br)OCCO2)c1cccnc1	65.9	nt	24.0*	1.6%	-9.5%	-6.3%
COc1ccc(NC(=O)c2cnn(-c3ccc(C)c(C)c3)c2C2CCNCC2)cc1OC	nt	nt	nt	44.7µM*	nt	-13.0%
Cc1ccc(C(=O)Nc2ccc3nc(SCC(=O)N4CCCc5ccccc54)sc3c2)cc1	nt	nt	nt	4.5%	nt	-0.9%
O=C(Nc1ccc(F)cc1)c1nc(S(=O)(=O)Cc2ccccc2)ncc1Cl	10.7	nt	5.7	6.31µM*	-1.1%	-6.0%
O=C(c1c(F)cccc1F)N1CCCC(c2nc(-c3ccc(F)cc3)no2)C1 (stereo not drawn)	nt	14.1%	24.0*	3.5%	4.1%	-1.1%
O=C1CCCN1CCC(=O)N1CCCC(Nc2ccc(F)c(F)c2)C1 (stereo not drawn)	32.7*	nt	12.9	-15.0%	-6.0%	-6.1%
O=Cc1ccc(-c2nc3ccccc3s2)o1	60.6*	-1.8%	29.1*	nt	15.8µM*	-12.6%
CCCCNc1ncnc2[nH]ncc12	nt	nt	nt	nt	nt	-9.4%
Cc1sc2ncn(CC(=O)N3CCN(c4ccccc4)CC3)c(=O)c2c1S(=O)(=O)N1CCC(C)CC1	nt	nt	nt	-10.1%	nt	1.1%
COc1ccc(OC)c(CNC(=O)c2cnc3c(C)cccn3c2=O)c1	nt	nt	nt	14.0%	nt	3.8%
COc1ccc(C)cc1NC(=O)N1CCCc2ccccc21	74.9*	-5.1%	22.7*	13.1%	8.5%	1.9%
Cc1ccc(C)c(/C=N/n2cc(-c3ccccc3)[nH]c2=S)c1	32.9	1.9%	3.1	-13.5%	2.1%	-21.8%
CCOC(=O)c1cnc2c(F)ccc(F)c2c1Sc1ccccc1	-4.1	-7.0%	-1.5	15.8µM*	2.1%	-3.3%
Cc1nnc(SCc2cccc3ccccc23)s1	71.5*	5.8%	51.7*	0.0%	4.4%	3.9%
COc1ccc(N2CCC(CNC(=O)Nc3ccc(C)c(C)c3)C2)cc1 (stereo not drawn)	-17.8	?	-1.8	?	-1.2%	-22.6%
COc1ccc(/C=C2/CCc3ccccc3C2=O)cc1CN1CCOCC1	92.3*	-5.1%	51.3*	-2.0%	-4.8%	-6.3%
CN(C(=O)c1ccc2c(c1)N(Cc1cccc(Cl)c1)C(=O)c1ccccc1S2(=O)=O)C1CCCCC1	nt	nt	nt	16.9%	nt	0.6%
Cc1ccnc(N/C=C(\C#N)c2nc(-c3cccc(Br)c3)cs2)c1	22.1	-16.5%	15.5*	-3.8%	5.1%	-3.8%
Cc1ccc(Cl)cc1NS(=O)(=O)c1ccc2oc(=O)c3ncn(C)c3c2c1	nt	nt	nt	-3.1%	nt	1.0%
O=c1c(C(c2ccc(O)cc2)c2c(O)nc3n(c2=O)CCS3)c(O)nc2n1CCS2	20.0	-12.5%	10.3	10µM*	11.9%	?
COc1ccc(NC(=O)C2(C)CCN2Cc2ccc(OC(F)(F)F)cc2)cc1OC (stereo not drawn)	nt	nt	nt	nt	nt	-0.5%
SMILES	Shiga inhibitor	FBPA Giardia inh	CHX counter	Sm TGR block	LmPK inhibitor	Tb PYK inh
COc1cc(/C=C2/SC(=Nc3ccc(O)cc3)NC2=O)ccc1O	21.1	-0.5%	11.6	-22.8%	-1.6%	5.2%
O=C(CSc1nnc(-c2ccncc2)o1)c1ccc2c(c1)OCCO2	-7.4	0.3%	2.9	7.6%	1.3%	-2.4%
CCOc1ccc(C(c2c(O)cc(C)n(CCOC)c2=O)N2CCN(c3ccccc3)CC2)cc1 (stereo not drawn)	nt	nt	nt	6.31µM*	nt	3.4%
Cc1cccc(N2CCN(C(c3ccc(F)cc3)c3nnc(-c4ccccc4)o3)CC2)c1C (stereo not drawn)	nt	nt	nt	-6.7%	nt	-0.1%
CC(=O)N1CCC(N(Cc2ccc(C)o2)C(=O)Nc2cccc(C(F)(F)F)c2)CC1	nt	nt	nt	-2.5%	nt	1.6%
COc1ccc(NC(=O)c2cnc[nH]2)cc1	nt	nt	nt	4.1%	nt	-12.8%
COc1ccc(NC(=O)C2C3CCC(O3)C2C(=O)O)c(OC)c1 (stereo not drawn)	37.4	-3.3%	29.2*	6.6%	-0.9%	-2.2%
Cn1nc(C(=O)Nc2nc3ccc(S(C)(=O)=O)cc3s2)ccc1=O	-6.7	-0.3%	-1.0	-4.5%	?	-9.8%
COc1cccc(C(=O)Nc2nnc(-c3ccccc3)s2)c1	112.2*	-4.8%	33.5*	2.0%	3.1%	2.0%
CCOCCCNC(=O)c1ccc(OC2CCN(C(C)=O)CC2)c(OC)c1	3.7	2.5%	-2.1	1.7%	0.3%	-2.0%
CCC(=O)Nc1ccc(NC(=O)c2ccccn2)cn1	46.6*	-10.6%	34.7*	2.6%	?	1.6%
Ic1ccc(N2CCN(Cc3c[nH]c4ncccc34)CC2)cc1	nt	-3.0%	nt	0.0%	nt	-8.1%
CCCCC/C=C\C/C=C\C/C=C\C/C=C\CCCC(=O)O[C@@H](CO)COCCCCCCCCCCCCCCCC	nt	-2.2%	nt	nt	nt	nt
Cc1cc(C(=O)COc2ccc3ccc(=O)oc3c2)c(C)n1Cc1cccs1	11.6	10.3%	19.9*	-36.0%	5.8%	-5.8%
CC(C)(C)[C@@H]1CCC(=O)N(CC[C@H](N=[N+]=[N-])c2ccccc2)CC1	32.9*	-6.8%	12.6*	-5.6%	-5.3%	-3.2%
Clc1cccc(-n2ncc3c(Nc4ccc5c(c4)OCCO5)ncnc32)c1	nt	nt	nt	-1.4%	nt	4.1%
CC(COc1cccc2ccccc12)CN1CCN(C)CC1 (stereo not drawn)	-9.2	-12.0%	1.9	25.1µM*	-4.8%	4.4%
COc1cc2[nH]c3c(Cl)ncnc3c2cc1OC	-14.2	-25.5%	-2.5	3.2%	-1.0%	-13.3%
Cc1cc(NC(=O)COC(=O)c2ccccc2[N+](=O)[O-])no1	44.9	-2.7%	27.7*	?	-0.4%	3.6%
CCOc1ccc2nc(N3CCCC(C(=O)NCCCN4C(C)CCCC4C)C3)sc2c1 (stereo not drawn)	54.1*	nt	16.6*	-8.5%	-10.3%	-9.2%
Cc1ccc(S(=O)(=O)N2CCN(C(=O)COC(=O)COc3cccc(C(F)(F)F)c3)CC2)c(C)c1	nt	nt	nt	nt	nt	-0.2%
Cc1ccc(C(=O)OCC(=O)Nc2ccccc2)cc1NC(=O)c1ccco1	54.3	0.0%	10.8	0.0%	-3.7%	0.0%
COc1ccc(OCc2cc(C(=O)N3CCCN(C(C)=O)CC3)no2)c(Cl)c1	42.7*	nt	32.0*	-20.5%	7.9%	-0.1%
COC(=O)CCCC(=O)N1CCC(n2nccc2NC(=O)CCOc2ccccc2)CC1	34.2	2.4%	21.4*	-15.7%	-8.1%	6.6%
COc1cccc(NC(=O)c2cn(C3CCCCC3)c(=O)c3c2c2ccccc2n3C)c1	nt	nt	nt	-0.4%	nt	-6.5%

Compound activity (PubChem)
